IL1B secr inh: inhibitors of inflammasome signaling (IL-1 beta secretion) | THP-1 LPS/ATP IL-1B secretion, AlphaLISA, 16 h; stronger effect = lower value | activity change, % at 57.5 µM | 360,000 compounds, 4.7% hits | AID 743279; in the data active = activity change below about -50%; inconclusive = mostly about -30% to -49%
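Secreted IL-1B measured by AlphaLISA bead assay after 16 h compound exposure of THP-1 cells; compounds (final up to 57.5 uM) added 1 h before LPS (250 ng/mL) and ATP (1.25 mM) stimulation; lower signal means less secretion.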
ELG1 repair inh: inhibitors of ELG1-dependent DNA repair in HEK293T cells; Potency, µM (top dose mostly 46.1 µM), inactives show at the highest dose activity change, negative = inhibition, actives largely listed as inhibitors; 330,000 compounds, 2.3% hits; HEK293T ELG1-luciferase reporter, luminescence, 16 h; DNA damage induced by 5-fluorouridine; note: potency is the fitted concentration of half-maximal effect; nearly all actives have a fitted effect of over 55% in size
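Overnight (16 hr) co-exposure of 2,000 cells/well to 5-fluorouridine and compound at 37 °C preceded detection. Luciferase was quantified via ONE-Glo luminescence; loss of signal denotes inhibition.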
HT1080-NT tox: kills 2HG-producing HT-1080-NT fibrosarcoma cells; HT-1080-NT fibrosarcoma viability, CellTiter-Glo ATP luminescence, 48 h; Potency, µM (titrated, usually from 46.1 µM), for the others: top-dose activity, negative = less viability, actives largely listed as cytotoxic; 360,000 compounds, 1.6% hits;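 note: NT is the 2HG producing partner of a matched IDH1 knockdown line; potency is the fitted concentration of half-maximal effect; 0% = DMSO-treated cells and -100% = media-only wells without cells; nearly all actives have a fitted effect of over 55% in size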
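Viability by CellTiter-Glo luminescence after 48 h compound exposure at 37C of HT-1080-NT cells (750/well, RPMI, 5% FBS). % activity scaled between DMSO wells and medium-only wells, then curve-fitted and categorized by curve class.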
TDP1 cell CPT: growth inhibition of DT40 Tdp1-/-;hTDP1 cells with camptothecin (screen for TDP1 inhibitors); chicken DT40 Tdp1-/-;hTDP1 cells + 20 nM CPT, ATP luminescence, 48 h; Potency, µM (highest dose often 46.2 µM), inactives show at the top dose activity change, negative = growth inhibition, most hits filed as inhibitors; 420,000 compounds, 12% hits; AID 686979; note: potency is the fitted concentration of half-maximal effect; nearly all actives have a fitted effect of over 55% in size
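Chicken DT40 Tdp1-/- cells stably complemented with human TDP1 were seeded at 400 cells/well in medium containing 20 nM camptothecin, exposed to pin-transferred compounds, and grown at 37 °C for at least 48 hr. Viability was read as ATP luminescence.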
HT1080 IDH1KD tx: kills HT-1080 cells with IDH1 knockdown | 360,000 compounds, 2% hits | HT-1080 IDH1 knockdown viability, ATP luminescence, 48 h | Potency, µM (titrated, usually from 46.1 µM), for inactives: top-dose activity, negative = toxicity, actives largely listed as cytotoxic;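 note: potency is the fitted concentration of half-maximal effect; 0% = DMSO wells and -100% = cell-free medium wells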
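After a 2 h attachment period, IDH1KD HT-1080 cells took pin-transferred compound for 48 h at 37 °C; ATP-based luminescence after 10 min room-temperature reagent incubation reported viability.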
DT40 TDP1 no CPT: qHTS for Inhibitors of human tyrosyl-DNA phosphodiesterase 1 (TDP1): qHTS in cells in absence of CPT; DT40 Tdp1-/- hTDP1 cells, no CPT, ATP luminescence, 48 h; Potency, µM (series often up to 46.2 µM), inactives show at the highest dose activity change, negative = growth inhibition, actives largely listed as inhibitors; 420,000 compounds, 15% hits; note: potency is the fitted concentration of half-maximal effect; nearly all actives have a fitted effect of over 55% in size
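A cellular qHTS used chicken DT40 cells lacking endogenous Tdp1 but carrying stably transfected human TDP1. Compounds were applied without camptothecin, and cell growth kinetics were judged by ATP-dependent luminescence after ≥48 hr.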
The depositor's hits bear a star; ? = inconclusive; . = not tested or not shown; ! = repeats disagree. In the library only some 19% were active in any assay of this set; here they are far more common. Unless noted, calls come from the whole dose curve; as a rule, active = well fitted curve in the direction sought with a large enough effect; inconclusive = small, poorly fitted or top-dose-only effect, or another doubt; inactive = no such curve, though single readings can be large; an effect the other way counts as inactive or inconclusive. Unless noted, % is set by controls: 0 for no effect and ±100 for the full control effect.

SMILES	IL1B secr inh	ELG1 repair inh	HT1080-NT tox	TDP1 cell CPT	HT1080 IDH1KD tx	DT40 TDP1 no CPT
CC(C)(C)c1nnc(N/N=C/c2ccccc2O)n(N)c1=O	73.0	20.6µM*	?	0.651µM*	?	1.03µM*
CC1Sc2ccc(S(=O)(=O)NCCc3ccc(Cl)cc3)cc2NC1=O (stereo not drawn)	19.3	5.1%	8.1%	-24.3%	0.0%	?
Cc1cccc(N2CCN(C(=O)c3ccc(-n4cncn4)c([N+](=O)[O-])c3)CC2)c1C	-13.6	?	6.8%	20.6µM*	1.0%	-26.0%
CCOC(=O)Nc1c(C)n(C)n(-c2ccccc2)c1=O	8.9	-0.1%	6.1%	6.2%	6.1%	-1.2%
O=C(c1cc(-c2ccc(Cl)cc2)on1)N1CCOCC1	-7.6	?	17.9%	-26.8%	8.2%	0.1%
COc1cccc(OC)c1NC(=O)C1CCCN1C(=O)Nc1ccccc1F (stereo not drawn)	-2.0	12.0%	14.3%	9.9%	7.3%	13.3%
COc1ccc(Cl)cc1-c1cc(C(=O)Nc2ccc(C(C)(C)C)cc2)[nH]n1	20.8	.	-23.5%	20.6µM*	?	14.6µM*
COc1ccc(NC(=O)c2cc(-c3cc(Cl)ccc3C)n[nH]2)c(OC)c1	-19.0	.	?	?	?	?
C/C(=N\NC(=O)c1ccc(NS(=O)(=O)c2cccs2)cc1)c1ccccn1	-3.8	3.66µM*	?	?	?	?
NC(c1csc(Nc2cc(Oc3ccccc3)ncn2)n1)C1CCCCC1 (stereo not drawn)	-27.3	.	?	?	4.61µM*	?
CC(=O)c1ccc(NC(=O)c2noc3c2CSc2ccccc2-3)cc1	.	.	.	14.6µM*	.	9.2µM*
COc1ccc(Cl)cc1NC(=O)CCCS(=O)(=O)c1nc(-c2ccc(OC)c(OC)c2)cc(C(F)(F)F)n1	.	.	.	1.46µM*	.	2.06µM*
Cc1nn(Cc2ccc(Cl)cc2)c(C)c1NC(=O)CCCn1nc([N+](=O)[O-])c(Cl)c1C	?	?	-5.3%	14.6µM*	-3.6%	?
COc1ccc(CCN=C(N)NS(=O)(=O)c2ccccc2)cc1	10.2	11.0%	8.8%	?	5.1%	-24.7%
Cc1ccc(S(=O)(=O)N2CCC[C@H]2C(=O)Nc2ccccc2Cl)cc1	-19.7	0.0%	-4.0%	4.0%	-6.1%	16.4µM*
CCCN(Cc1nc2cc(Cl)ccc2c(=O)[nH]1)C(=O)c1ccc(S(=O)(=O)N2CCCC2)cc1	-20.3	?	-16.3%	?	-2.6%	20.6µM*
O=C(Nc1ccc(Cl)cc1)c1ccc(Br)cc1F	0.0	?	-16.3%	-11.3%	-6.9%	?
CN(Cc1cccc(Cl)c1Cl)C(=O)c1cc(S(=O)(=O)N2CCOCC2)ccc1F	?	?	-11.6%	16.4µM*	-1.9%	20.6µM*
CCc1c(C)[nH]c2ccccc2c1=O	0.0	1.9%	16.4%	?	10.3%	20.6µM*
CCCCNC(=O)C1CCN(S(=O)(=O)c2c(C)noc2/C=C\c2ccc(OC)cc2)CC1	-3.5	-0.9%	11.5%	-14.6%	3.8%	-12.5%
O=C(NNc1cc(Br)c(O)c(Br)c1)c1ccccc1	31.6	18.5%	-8.0%	?	-12.8%	18.4µM*
COc1cc(/C=N/N=C(N)N)ccc1OCc1ccccc1Cl	-66.5*	8.2%	-15.6%	?	-22.2%	14.6µM*
CN(C)c1nc(N/N=C\c2ccc(Cl)c([N+](=O)[O-])c2)nc(Nc2ccc(F)cc2)n1	-89.5*	.	?	5.17µM*	?	5.17µM*
O=C(N/N=C/c1cccs1)c1n[nH]c2c1CCC2	25.4	?	7.31µM*	4.11µM*	6.51µM*	3.66µM*
O=C(c1ccc(F)c(F)c1)N1CCOc2ccc(CN3CCN(CCO)CC3)cc2C1	.	.	.	21.5%	.	-11.3%
SMILES	IL1B secr inh	ELG1 repair inh	HT1080-NT tox	TDP1 cell CPT	HT1080 IDH1KD tx	DT40 TDP1 no CPT
Cc1ccc(N2CCN(C(=O)Nc3cn(CC(C)C)c(=O)c4ccccc34)CC2)c(C)c1	.	.	.	10.3µM*	.	10.3µM*
O=C(Nc1ccc(Oc2cccnc2)cc1)C1CCN(Cc2ccccc2F)CC1	-9.9	?	1.6%	?	-1.4%	?
CCc1ccccc1NC(=O)c1cc(S(=O)(=O)N2CCc3ccccc32)cn1C	16.5	-6.0%	0.0%	-11.4%	-4.0%	-26.6%
C[C@H](O)[C@@H]1CN2CCc3c([nH]c4ccccc34)[C@@H]2C[C@@H]1N(C)C(=S)Nc1ccc(C#N)cc1	-21.8	.	-15.3%	?	-20.4%	?
O=C(Nc1nc2cc3c(cc2s1)OCCO3)c1ccncc1	-15.1	?	-3.2%	?	-16.3%	23.1µM*
NC(=O)c1nsc(C(=O)N(c2cccc(F)c2)C(C(=O)NCc2ccccc2)c2ccc(O)cc2)c1N (stereo not drawn)	-50.7*	?	-0.7%	?	-8.1%	20.6µM*
Cc1ccccc1Nc1c(-c2cc(Br)ccc2F)nc2ccccn12	.	.	.	-24.8%	.	-26.6%
CCN1C(=O)[C@H]2[C@@H](c3ccc(C(F)(F)F)cc3)N[C@]3(CCCN(Cc4ccc(C)cc4)C3=O)[C@H]2C1=O	-7.1	.	-8.8%	13µM*	-5.1%	16.4µM*
Nc1nc(-c2ccc([N+](=O)[O-])cc2)cc(=O)[nH]1	-14.1	.	3.3%	12.9%	5.2%	-3.9%
O=C(Nc1cccc(S(=O)(=O)NC2=NCCCCC2)c1)c1ccc(Cl)cc1	-7.6	?	-1.5%	23.1µM*	-10.9%	11.6µM*
O=C(Nc1ccccc1N1CCOCC1)c1cc2ccccc2o1	3.4	16.9%	-0.5%	16.4µM*	11.7%	-25.9%
CN(Cc1ccccc1OCCO)CC1CCCN(CCc2ccc(Cl)cc2)C1 (stereo not drawn)	-61.4*	-20.6%	?	?	?	?
CC(=O)Oc1oc(-c2ccccc2)nc1C=Nc1ccc(N(C)C)cc1	16.0	-14.7%	17.8%	?	23.5%	?
Cc1ccccc1COC[C@H](CC(C)C)N1CCN(C(=O)c2cccc(C(F)(F)F)c2)CCC1=O	-15.6	?	-1.3%	16.4µM*	0.4%	13µM*

Screens (PubChem BioAssay)
